# In the supplement of paper PMC3842684:
# What was measured:
# [1] = test system: P. falciparum NF54-pfs16-GFP early (I-III) stage gametocytes; test: relative % inhibition of viable gametocyte number; higher = more gametocytocidal; conditions: stage: early (I-III) gametocyte, incubation 72 h
# In short: (§1)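 Viable gametocytes were counted by confocal imaging as elongated GFP objects carrying MitoTracker Red signal above a cut-off, after 72 h of compound exposure (5 or 0.5 µM) at 37°C in 5% CO2 and 5% O2 and overnight staining. The NF54 pfs16-GFP gametocytes had been magnet-isolated at early (I/IIa, day 2) or late (day 8) stage and plated at 10% parasitaemia, 0.1% haematocrit in 384-well poly-D-lysine imaging plates. Relative inhibition was normalised to vehicle and positive-control wells within each plate.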
# [2] = test system: P. falciparum NF54-pfs16-GFP late (IV-V) stage gametocytes; test: as above; conditions: stage: late (IV-V) gametocyte, incubation 72 h
# In short: as §1
Structure (SMILES),relative % inhibition ([1]; 0.5 µM) [%],relative % inhibition ([1]; 5 µM) [%],relative % inhibition ([2]; 0.5 µM) [%],relative % inhibition ([2]; 5 µM) [%]
O=C(CCc1ccco1)NC1CCN(CC2(c3ccc(Cl)cc3)CCC2)CC1,-4.87,91.7,21.7,82.2
CCCc1cc(O)c2c3c(c(=O)oc2c1)CN(C)CC3,38.5,91.6,38.3,49.1
COc1ccc(CN2CCN(Cc3ccccc3)CC2)c(O)c1,-13.8,-3.4,12.2,7.95
CN(N=O)C1=C(NC2CCCCC2)C(=O)c2ccccc2C1=O,34.8,10.4,20.6,38.1
Oc1ccc(Br)cc1CN1CCN(Cc2cccc(F)c2)CC1,-1.27,63.9,50.4,95.9
CCOc1cc(CNC(C)C(O)c2ccccc2)cc(Cl)c1OCC (stereo not drawn),-15.8,-1.9,32.7,74.4
C=CC12CCN(CC1)C(C(O)c1ccnc3ccc(OC)cc13)C2 (stereo not drawn),91.6,75.8,37.9,36.1
CCOc1c(Cl)cc(CNC(C)C(O)c2ccccc2)cc1OC (stereo not drawn),-16.9,71.9,-0.71,31.3
Oc1ccc(Br)cc1CN1CCN(Cc2ccc(Cl)cc2)CC1,12.1,88.4,26.8,31
Oc1ccc(C(=C(Cl)Cl)c2ccc(O)cc2)cc1,-6.22,29.1,-1.73,-7.57
CCCCCCc1cc(O)c2c3c(c(=O)oc2c1)CCC(C)C3 (stereo not drawn),-14.4,86.1,69.5,98.9
COc1cc(CNCCc2ccc(Cl)cc2)cc(OC)c1O,9.61,87.4,-10.8,3.51
